Drawing on PubChem BioAssay (EPA / NIEHS), this text covers outcome and AC50 for 11 compounds.

By AC50 is commonly meant the midpoint of the concentration-response curve, whichever way the signal moves.

Test [1] addresses Oxysterols receptor LXR-beta (Homo sapiens) (UniProt P55055). The test can be described thus: ATG_LXRb_TRANS: Attagene TRANS-FACTORIAL HepG2 Assay for human Liver X Receptor beta (LXRb) (AID 2282981; active = hit-call score of the fitted dose curve at least 0.9, where 1 is the maximum). To be noted: HepG2 Attagene TRANS GAL4-LXRb reporter, mRNA. The method in brief:
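Multiplexed reporter assay, HepG2, 24 h dosing. Fluorescence of labelled RT-PCR products after capillary electrophoresis gives transcript level; positive fitting direction relative to DMSO.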

The target of test [2] is Hepatocyte nuclear factor 4-alpha (Homo sapiens) (UniProt P41235). Nature of the test: ATG_HNF4a_TRANS: Attagene TRANS-FACTORIAL HepG2 Assay for human Hepatocyte Nuclear Factor 4 alpha (HNF4a) (AID 2282982; active = hit-call score of the fitted dose curve at least 0.9, where 1 is the maximum). The following applies: HepG2 HNF4a transactivation reporter, mRNA readout. Put shortly:
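Endpoint reflects transcriptional activation of a GAL4-UAS reporter by an HNF4a-GAL4 chimera in transfected HepG2 cells, 24 h post-dosing. Fluorescence from RT-PCR products separated by capillary electrophoresis; DMSO baseline.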

Test [3] can be described thus: ATG_M_06_TRANS: Attagene TRANS-FACTORIAL HepG2 Assay for M06 Transcription Factor (Internal Marker) (AID 2282983; active = hit-call score of the fitted dose curve at least 0.9, where 1 is the maximum). The following applies: HepG2 Attagene TRANS M06 internal marker reporter. Put shortly:
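Read-out: fluorescent reporter cDNA fragments resolved by capillary electrophoresis after RT-PCR and HpaI cut. Source cells were HepG2 carrying transfected multi-reporter GAL4 constructs, dosed 24 h. Increase over DMSO control analysed.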

Test [4] in a line: ATG_M_32_TRANS: Attagene TRANS-FACTORIAL HepG2 Assay for M32 Transcription Factor (Internal Marker) (AID 2282984; active = hit-call score of the fitted dose curve at least 0.9, where 1 is the maximum;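 note: transcript level of a background control reporter unit measured by RT-PCR and capillary electrophoresis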). To be noted: HepG2 Attagene TRANS M32 internal marker reporter. The method in brief: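 Internal-marker readout from a multiplexed transcription reporter panel. HepG2 cells were transfected with GAL4-UAS reporter units, treated 24 hours, and reporter transcript levels determined by fluorescence after RT-PCR and capillary separation.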

Test [5] deals with Nuclear receptor subfamily 4 group A member 2 (Homo sapiens) (UniProt P43354). The test can be described thus: ATG_NURR1_TRANS: Attagene TRANS-FACTORIAL HepG2 Assay for human Nuclear Receptor Related Protein 1 (NURR1) (AID 2282985; active = hit-call score of the fitted dose curve at least 0.9, where 1 is the maximum). To be noted: HepG2 Attagene TRANS reporter, mRNA readout. The method in brief: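 Endpoint: reporter mRNA increase relative to DMSO. HepG2 cells transfected with reporter units, treated 24 h; RNA processed by RT-PCR, labelling, HpaI digestion and capillary electrophoresis.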

Test [6] deals with Transcriptional activator Myb (Homo sapiens) (UniProt P10242). The test can be described thus: ATG_Myb_CIS: Attagene CIS-FACTORIAL HepG2 Assay for human Myeloblastosis (Myb) Proto-Oncogene Transcription Factor (AID 2282986). To be noted: HepG2 Attagene CIS-FACTORIAL Myb reporter transcription; actives raise or lower the signal. The method in brief: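 Fluorescence signals from capillary electrophoresis of RT-PCR-amplified reporter cDNA give the read-out. Cells: HepG2 transfected with multiple cis-regulated reporter units. Exposure lasts 24 hours; DMSO defines baseline for gain or loss of signal.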

Test [7] has as its target Nuclear respiratory factor 1 (Homo sapiens) (UniProt Q16656). Nature of the test: ATG_NRF1_CIS: Attagene CIS-FACTORIAL HepG2 Assay for human Nuclear Respiratory Factor 1 (NRF1) Orphan Gene (AID 2282987). The following applies: HepG2 NRF1 cis-element reporter, Attagene multiplex; actives raise or lower the signal. Put shortly:
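Transcriptional reporter readout, one component of a 52-endpoint multiplexed HepG2 panel. Exposure 24 h; mRNA detected via RT-PCR and fluorescent capillary electrophoresis; fitting in both directions against DMSO.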

A short description of test [8]: ATG_NFI_CIS: Attagene CIS-FACTORIAL HepG2 Assay for human Nuclear Factor I (NFI) (AID 2282989). To be noted: HepG2 cis-regulatory reporter, NFI response element transcription; actives raise or lower the signal. Put shortly: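 Multiplexed cis-reporter system in human HepG2 cells reports native TF activity as reporter mRNA induction 24 h post-dose. Fragments labelled with 6-FAM, HpaI-digested and resolved by capillary electrophoresis; activity fitted both directions versus DMSO.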

Test [9] has as its target Myc proto-oncogene protein (Homo sapiens) (UniProt P01106). The test can be described thus: ATG_Myc_CIS: Attagene CIS-FACTORIAL HepG2 Assay for human Myelocytomatosis (Myc) Proto-Oncogene Transcription Factor (AID 2282990). The following applies: HepG2, Attagene cis-reporter transcription factor activity; actives raise or lower the signal. The method in brief: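 Transiently transfected HepG2 cells bearing cis-promoter reporter units for endogenous transcription factors; 24 h exposure. Reporter mRNA measured by RT-PCR, 6-FAM primer extension, HpaI cut and capillary electrophoresis; bidirectional fit relative to DMSO.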

A short description of test [10]: ATG_NF_kB_CIS: Attagene CIS-FACTORIAL HepG2 Assay for human Nuclear Factor Kappa B (NF-kB) (AID 2282991). To be noted: HepG2 Attagene cis-factorial NF-kB reporter mRNA; actives raise or lower the signal. Put shortly:
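HepG2, transient multi-reporter transfection, cis promoter elements (endogenous TFs). 24 h exposure. Total RNA → RT → PCR → 6-FAM label → HpaI → CE. Gain/loss vs DMSO.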

The nature of test [11]: ATG_NRF2_ARE_CIS: Attagene CIS-FACTORIAL HepG2 Assay for human Nuclear Factor Erythroid 2 Related Factor 2 (NFR2) response to Antioxidant Response Elements (ARE) (AID 2282992).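 For AC50: reporter mRNA level measured by RT-PCR and capillary electrophoresis fluorescence.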 To be noted: HepG2 Attagene ARE/NRF2 reporter, transcription factor activity; actives raise or lower the signal. Put shortly: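 Endogenous transcription factor activity in human liver HepG2 cells is tracked via a cis-element-driven reporter within a multiplexed set. mRNA induction is read by RT-PCR and capillary electrophoresis after 24 h, with DMSO as baseline.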

A short description of test [12]: ATG_Oct_MLP_CIS: Attagene CIS-FACTORIAL HepG2 Assay for human Octamer-Binding Transcription Factor (Oct) (AID 2282993). The following applies: HepG2 Attagene cis-factorial Oct reporter, mRNA; actives raise or lower the signal. Put shortly:
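After 24 h compound exposure, transfected HepG2 cells were lysed for total RNA; reporter-specific cDNA was PCR-amplified, fluorescently labelled and sized by capillary electrophoresis. Bidirectional curve fitting used DMSO as baseline.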

Test [13] has as its target Oxysterols receptor LXR-alpha (Homo sapiens) (UniProt Q13133). Nature of the test: ATG_LXRa_TRANS: Attagene TRANS-FACTORIAL HepG2 Assay for human Liver X Receptor alpha (LXRa) (AID 2282980; active = hit-call score of the fitted dose curve at least 0.9, where 1 is the maximum). To be noted: HepG2 Attagene TRANS reporter, LXRa transactivation. Put shortly: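 Read-out: reporter transcript levels by RT-PCR plus capillary electrophoresis, fluorescence intensity. Transiently transfected HepG2, exogenous NR-GAL4 chimera, GAL4-UAS reporters; 24 h compound exposure. Activity = increase over DMSO negative control.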

Test [14] has as its target Cellular tumor antigen p53 (Homo sapiens) (UniProt P04637). The test can be described thus: ATG_p53_CIS: Attagene CIS-FACTORIAL HepG2 Assay for human p53 Transcription Factor (AID 2282994). To be noted: HepG2 p53 cis-element reporter, Attagene mRNA; actives raise or lower the signal. The method in brief:
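Steps: transfect HepG2 with multiplexed cis reporter constructs; dose chemicals 24 h; extract RNA, reverse-transcribe, PCR-amplify reporter sequences; FAM-label, HpaI-digest, resolve fragments by CE. Activity fitted both directions relative to DMSO.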

Test [15] is described as follows: BSK_3C_TissueFactor: BioMAP Diversity Plus: 3C Assay for Tissue Factor Biomarker Activity (AID 2282997). To be noted: BioMAP 3C HUVEC, tissue factor biomarker readout; actives raise or lower the signal. Put shortly: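 HUVEC, 3C system, 24 h post-dose; Tissue Factor by ELISA; bidirectional fit vs DMSO baseline.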
Test [16] can be described thus: BSK_3C_uPAR: BioMAP Diversity Plus: 3C Assay for Urokinase-type plasminogen activator receptor (uPAR) Biomarker Activity (AID 2282998). The following applies: BioMAP 3C HUVEC, uPAR biomarker ELISA; actives raise or lower the signal. The method in brief: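 Values derive from bidirectional curve fitting relative to DMSO, which served as baseline of activity. uPAR was measured by ELISA in human umbilical vein endothelial primary cultures 24 h after compound addition.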
A general note: An ELISA detects its analyte on a solid surface through an enzyme-linked reagent.

Test [17] is described as follows: BSK_3C_VCAM1: BioMAP Diversity Plus: 3C Assay for Vascular cell adhesion molecule 1 (VCAM1) Biomarker Activity (AID 2282999). The following applies: BioMAP 3C HUVEC, VCAM1 ELISA, cytokine-stimulated; actives raise or lower the signal. Put shortly: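 HUVEC primary cells, 24 h compound exposure; VCAM-1 by ELISA; gain/loss of signal fitted bidirectionally vs DMSO baseline.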

Each structure is given as a SMILES string. Results filed as inconclusive are left out. Calls of active or inactive are those of the source. Rule for the calls, unless noted: active = hit-call score of the fitted dose curve at least 0.9, where 1 is the maximum; inactive = score below 0.9.

Cellular tumor antigen p53 (Homo sapiens), sequence (P04637 whole entry, looked up, the tested form may be a part): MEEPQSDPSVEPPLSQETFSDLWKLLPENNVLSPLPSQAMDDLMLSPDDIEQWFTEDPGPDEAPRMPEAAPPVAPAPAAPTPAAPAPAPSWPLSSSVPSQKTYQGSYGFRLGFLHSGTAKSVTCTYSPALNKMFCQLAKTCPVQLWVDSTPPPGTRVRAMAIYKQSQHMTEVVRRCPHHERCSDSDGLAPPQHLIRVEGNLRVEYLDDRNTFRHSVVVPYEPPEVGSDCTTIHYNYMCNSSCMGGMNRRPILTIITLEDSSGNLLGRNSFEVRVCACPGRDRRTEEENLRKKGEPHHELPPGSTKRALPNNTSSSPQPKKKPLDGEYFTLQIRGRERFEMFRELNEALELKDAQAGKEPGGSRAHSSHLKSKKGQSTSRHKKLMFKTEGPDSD
Nuclear respiratory factor 1 (Homo sapiens), sequence (Q16656 whole entry, looked up): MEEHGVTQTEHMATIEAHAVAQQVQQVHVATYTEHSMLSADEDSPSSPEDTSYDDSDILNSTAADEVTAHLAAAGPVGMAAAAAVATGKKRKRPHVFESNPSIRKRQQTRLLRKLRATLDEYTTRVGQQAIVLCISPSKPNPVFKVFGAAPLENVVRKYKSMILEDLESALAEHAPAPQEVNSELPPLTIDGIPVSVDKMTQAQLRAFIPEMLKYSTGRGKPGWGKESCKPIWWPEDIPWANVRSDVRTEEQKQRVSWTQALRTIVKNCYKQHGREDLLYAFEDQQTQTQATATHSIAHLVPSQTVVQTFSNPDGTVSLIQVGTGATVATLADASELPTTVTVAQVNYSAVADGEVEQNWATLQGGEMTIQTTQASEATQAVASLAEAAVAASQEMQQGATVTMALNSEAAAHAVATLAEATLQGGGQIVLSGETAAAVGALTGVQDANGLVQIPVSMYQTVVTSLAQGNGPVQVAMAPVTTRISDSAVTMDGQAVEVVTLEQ
Transcriptional activator Myb (Homo sapiens), sequence (P10242 whole entry, looked up): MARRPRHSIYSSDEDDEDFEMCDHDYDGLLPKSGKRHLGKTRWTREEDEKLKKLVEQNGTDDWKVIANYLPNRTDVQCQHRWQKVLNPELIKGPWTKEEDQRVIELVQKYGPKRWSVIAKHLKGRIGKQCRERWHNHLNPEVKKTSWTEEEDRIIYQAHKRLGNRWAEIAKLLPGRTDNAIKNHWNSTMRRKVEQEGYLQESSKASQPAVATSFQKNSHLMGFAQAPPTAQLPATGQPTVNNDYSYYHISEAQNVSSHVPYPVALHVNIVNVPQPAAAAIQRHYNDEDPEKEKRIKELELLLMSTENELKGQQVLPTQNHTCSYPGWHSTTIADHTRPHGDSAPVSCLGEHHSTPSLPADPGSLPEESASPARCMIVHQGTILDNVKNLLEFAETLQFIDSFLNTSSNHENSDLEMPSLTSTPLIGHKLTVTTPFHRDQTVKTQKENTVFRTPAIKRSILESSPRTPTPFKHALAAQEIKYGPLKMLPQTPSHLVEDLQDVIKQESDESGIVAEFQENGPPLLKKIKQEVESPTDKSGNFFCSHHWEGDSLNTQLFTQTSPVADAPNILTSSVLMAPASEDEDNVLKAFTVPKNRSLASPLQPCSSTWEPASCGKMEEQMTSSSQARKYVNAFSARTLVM
Oxysterols receptor LXR-beta (Homo sapiens), sequence (P55055 whole entry, looked up, the tested form may be a part): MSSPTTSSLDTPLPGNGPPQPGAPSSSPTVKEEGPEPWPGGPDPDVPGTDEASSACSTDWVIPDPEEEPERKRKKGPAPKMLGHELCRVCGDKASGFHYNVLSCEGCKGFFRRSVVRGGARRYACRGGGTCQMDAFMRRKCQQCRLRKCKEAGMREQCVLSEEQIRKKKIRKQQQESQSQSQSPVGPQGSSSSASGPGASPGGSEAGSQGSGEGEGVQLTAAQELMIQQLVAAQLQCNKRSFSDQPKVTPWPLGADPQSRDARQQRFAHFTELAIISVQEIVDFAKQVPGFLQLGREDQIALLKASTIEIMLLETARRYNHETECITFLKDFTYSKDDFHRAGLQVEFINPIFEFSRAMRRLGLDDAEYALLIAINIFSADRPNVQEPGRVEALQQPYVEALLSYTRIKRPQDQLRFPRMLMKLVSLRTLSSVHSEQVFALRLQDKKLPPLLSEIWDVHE
Nuclear receptor subfamily 4 group A member 2 (Homo sapiens), sequence (P43354 whole entry, looked up): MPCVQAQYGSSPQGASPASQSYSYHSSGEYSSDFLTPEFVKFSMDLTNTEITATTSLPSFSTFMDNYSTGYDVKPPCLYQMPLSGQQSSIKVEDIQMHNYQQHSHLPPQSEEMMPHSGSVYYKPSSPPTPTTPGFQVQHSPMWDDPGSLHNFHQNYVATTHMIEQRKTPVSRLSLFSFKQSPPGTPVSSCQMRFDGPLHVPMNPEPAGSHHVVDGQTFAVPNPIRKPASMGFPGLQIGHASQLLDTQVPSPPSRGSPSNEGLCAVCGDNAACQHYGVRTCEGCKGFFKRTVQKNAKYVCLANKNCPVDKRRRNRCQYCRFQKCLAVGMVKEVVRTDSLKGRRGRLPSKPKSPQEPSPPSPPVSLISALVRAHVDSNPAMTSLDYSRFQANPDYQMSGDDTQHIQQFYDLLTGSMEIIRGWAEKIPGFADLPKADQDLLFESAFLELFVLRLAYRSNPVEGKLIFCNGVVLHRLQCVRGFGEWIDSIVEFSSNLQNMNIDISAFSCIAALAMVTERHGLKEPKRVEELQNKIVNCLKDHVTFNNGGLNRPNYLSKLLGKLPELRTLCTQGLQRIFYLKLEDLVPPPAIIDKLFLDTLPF
Myc proto-oncogene protein (Homo sapiens), sequence (P01106 whole entry, looked up): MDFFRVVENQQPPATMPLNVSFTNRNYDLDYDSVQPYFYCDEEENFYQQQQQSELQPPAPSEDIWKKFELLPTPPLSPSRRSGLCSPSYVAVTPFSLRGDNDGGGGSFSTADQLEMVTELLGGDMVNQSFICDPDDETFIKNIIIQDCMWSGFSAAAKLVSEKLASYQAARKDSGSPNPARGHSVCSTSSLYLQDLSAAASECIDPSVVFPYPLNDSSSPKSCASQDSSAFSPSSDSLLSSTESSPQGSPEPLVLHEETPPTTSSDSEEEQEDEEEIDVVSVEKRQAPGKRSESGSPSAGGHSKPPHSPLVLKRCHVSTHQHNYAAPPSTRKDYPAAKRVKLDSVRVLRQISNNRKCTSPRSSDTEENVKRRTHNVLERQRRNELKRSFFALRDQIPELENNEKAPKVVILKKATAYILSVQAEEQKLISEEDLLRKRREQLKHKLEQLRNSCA
Oxysterols receptor LXR-alpha (Homo sapiens), sequence (Q13133 whole entry, looked up, the tested form may be a part): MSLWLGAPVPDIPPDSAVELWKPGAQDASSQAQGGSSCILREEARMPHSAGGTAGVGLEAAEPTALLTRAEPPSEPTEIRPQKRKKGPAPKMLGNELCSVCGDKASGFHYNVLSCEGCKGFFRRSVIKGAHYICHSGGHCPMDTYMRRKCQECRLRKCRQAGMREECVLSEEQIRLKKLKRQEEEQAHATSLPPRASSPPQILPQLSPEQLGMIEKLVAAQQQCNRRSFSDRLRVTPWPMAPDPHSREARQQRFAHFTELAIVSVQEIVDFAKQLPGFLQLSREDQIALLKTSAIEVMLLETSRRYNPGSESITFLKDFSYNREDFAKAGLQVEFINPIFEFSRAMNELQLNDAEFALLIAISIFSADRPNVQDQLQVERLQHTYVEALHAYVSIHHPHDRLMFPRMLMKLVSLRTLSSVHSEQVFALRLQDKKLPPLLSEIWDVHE
Hepatocyte nuclear factor 4-alpha (Homo sapiens), sequence (P41235 whole entry, looked up, the tested form may be a part): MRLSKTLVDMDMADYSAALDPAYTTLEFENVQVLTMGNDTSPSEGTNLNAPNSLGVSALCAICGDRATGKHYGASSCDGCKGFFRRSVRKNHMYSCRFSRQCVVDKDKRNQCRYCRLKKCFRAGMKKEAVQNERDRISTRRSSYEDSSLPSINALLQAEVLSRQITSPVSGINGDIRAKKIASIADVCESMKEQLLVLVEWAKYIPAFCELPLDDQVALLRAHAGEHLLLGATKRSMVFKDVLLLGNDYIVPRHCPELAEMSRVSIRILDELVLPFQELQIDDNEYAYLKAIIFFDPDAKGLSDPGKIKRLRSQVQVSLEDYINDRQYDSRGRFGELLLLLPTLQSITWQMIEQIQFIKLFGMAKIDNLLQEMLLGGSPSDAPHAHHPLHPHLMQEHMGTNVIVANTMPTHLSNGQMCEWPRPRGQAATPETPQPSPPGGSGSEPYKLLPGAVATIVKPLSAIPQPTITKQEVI

For `c1ccc(Cc2ccccc2)cc1`, the result in [1], in test [2], in [3], in [4], in test [5] and in test [6] was inactive. Also, the result in test [7], in test [8], in [9], in test [10], in test [11] and in [12] was inactive.

For the compound `CCCO`, the outcome in test [13], in test [3], in test [4], in [5], in test [6] and in test [7] was inactive. Moreover, the compound was classed as inactive in test [8], in test [9], in test [10], in [11] and in test [12].

Turning to `CCOC(=O)C=Cc1ccccc1`, the compound was classed as inactive in test [13], in test [4], in test [5], in test [6], in test [7] and in test [8]. Further, the compound was called inactive in test [9], in test [10], in test [12], in test [14], in [15] and in test [16]. Also, the result in [17] was inactive. Moreover, in test [11], the AC50 is 42.3 µM (active).

For `CCCC1CCOC(C)S1` (stereo not given), the outcome in test [13], in test [4], in test [6], in [7], in test [8] and in [9] was inactive. The result in [10], in test [11] and in test [12] was inactive.

For `O=c1cc[nH]cc1`, the compound was called inactive in test [13], in test [2], in [3], in test [4], in [5] and in [6]. Moreover, the result in [7], in test [9], in test [10], in [11], in test [12] and in test [14] was inactive.

Take `CC(C)=CCCC(C)=CC(=O)O`: the result in [13], in test [1], in [3], in test [6], in test [7] and in test [8] was inactive. The compound was classed as inactive in [9], in [10], in test [11], in test [12] and in [14].

Consider `O=S1(=O)CC=CC1`, for which the result in [13], in test [2], in test [6], in test [7], in test [8] and in test [9] was inactive. Moreover, the compound was called inactive in [10], in test [11], in [12] and in test [14].

Regarding `CN(C)C`, the outcome in [13], in test [1], in test [4], in test [6], in test [7] and in [8] was inactive. For the same compound, the outcome in test [9], in test [11], in test [12] and in [14] was inactive.

As for `CCCCCCOc1ccc(O)cc1`, the compound was called inactive in test [13], in test [1], in test [4], in test [6], in [7] and in test [8]. The result in [9] and in test [14] was inactive. Further, the AC50 in [11] was 18.7 µM (active); in [12], 33.4 µM (active).

Regarding `CC(CO)(CO)[N+](=O)[O-]`, the outcome in [13], in test [2], in [4], in test [6], in test [7] and in [9] was inactive. Besides, the call in [11] and in [12] was inactive.

Take `COC(=O)c1cccc(C(=O)OC)c1`: the outcome in test [13], in test [4], in test [6], in test [7], in test [9] and in [12] was inactive. In addition, the outcome in test [14] was inactive. In test [11], the AC50 is 24.7 µM (active).
